Source: PubChem BioAssay AID1508602 (The Scripps Research Institute Molecular Screening Center, 2020)
Screen size: about 650,000 compounds; about 6,800 (1%) were called active. The sample as a whole holds a higher share of actives than the screen did. A number with no mark means an inactive call. No stated cut-off is given here; in the data, active means activation above about 4.9%; inactive means the rest.

molecular target: G-protein coupled receptor 151 (Homo sapiens) (UniProt Q8TDV0); experiment: activates the human receptor GPR151, primary screen, cell-based, PathHunter beta-arrestin, luminescence (AID 1508602); details: PathHunter beta-arrestin GPR151 cells, at 11.2 µM, stronger effect = higher value;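 further: 0% = median of compound wells and 100% = cells with positive control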
Sequence (Q8TDV0 whole entry, looked up): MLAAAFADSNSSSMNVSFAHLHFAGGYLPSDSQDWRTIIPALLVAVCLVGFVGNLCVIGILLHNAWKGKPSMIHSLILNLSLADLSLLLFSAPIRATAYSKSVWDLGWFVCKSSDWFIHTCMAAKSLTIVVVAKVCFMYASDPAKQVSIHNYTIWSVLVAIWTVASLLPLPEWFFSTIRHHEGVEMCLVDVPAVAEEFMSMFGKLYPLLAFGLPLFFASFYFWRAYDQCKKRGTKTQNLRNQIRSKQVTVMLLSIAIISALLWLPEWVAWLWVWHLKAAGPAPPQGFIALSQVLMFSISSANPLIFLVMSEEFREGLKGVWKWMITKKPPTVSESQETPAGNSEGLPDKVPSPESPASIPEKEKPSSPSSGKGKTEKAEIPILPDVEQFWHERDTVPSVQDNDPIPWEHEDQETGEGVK

Point of comparison: `CCn1c(SCC(=O)Nc2ccccc2Cl)nnc1-c1ccccc1N`, activation 0.603%. Against it:
- COc1ccc2c(Cl)c(C(=O)Nc3ccc(N(C)C(C)=O)cc3)sc2c1 — lower, 0.165%
- O=C1CC[C@@H](CN(Cc2ccccn2)Cc2nc(-c3ccc4c(c3)OCO4)no2)N1 — lower, -0.5%
- c1ccc2c(c1)CCC2Nc1nncc(-c2ccc3c(c2)OCO3)n1 (stereo unspecified) — lower, 0.54%
- O=C1c2cccnc2C(=O)N1Cc1ccc(S(=O)(=O)NCc2ccccc2Cl)cc1 — lower, -0.655%
- COC(=O)c1sc(SC)nc1Nc1ccnc(Nc2ccc(N3CCOCC3)cc2OC)c1 — lower, 0.519%
- COc1ccc(NC(=O)/C(C#N)=C/c2ccccc2[N+](=O)[O-])cc1 — lower, 0.536%
- COc1cccc(/C=C(/C#N)C(=O)Nc2ccc(F)cc2)c1O — lower, 0.228%
- CCOc1nn(CC)cc1-c1nnc(SCC(=O)NC)n1C — higher, 1.61%
- CCCNC(=O)N1CCC2(CC1)OCc1ccccc1O2 — lower, -0.163%
- Cn1c(=O)cc(OCC(=O)NCCN2CCOCC2)c2ccccc21 — lower, -0.103%
- O=C(NCCN1CCOCC1)c1cncc(-c2ccccc2)c1 — lower, -0.0692%
- CC(O)CNc1ncnc2c1c(-c1ccccc1)cn2-c1ccc(Cl)cc1 (stereo unspecified) — lower, -0.64%
- O=C(Nc1cc(Oc2cccnc2)cc([N+](=O)[O-])c1)c1cc2nc(-c3ccc(F)cc3)cc(C(F)(F)F)n2n1 — lower, 0.0201%
- Cn1ccc(CC(=O)N2CCOc3ccc(CN4CCCC4)cc3C2)c1 — lower, -0.228%
- CCC(=O)Nc1ccc(C(=O)c2ccccc2)cc1NC(=O)CC — lower, 0.269%
- COc1cccc(OC)c1C(=O)Nc1cc(C(=O)O)ccc1C — higher, 1.75%
- COc1ccc(NC(=O)c2cc(S(=O)(=O)N3CCCCC3)ccc2F)cc1 — lower, -0.423%
- CCOc1ccc(NC(=O)/C(C#N)=C\c2ccc(OC)cc2)cc1 — lower, -0.986%
- O=C(COc1ccc([N+](=O)[O-])cc1)Nc1cccc(Br)c1 — lower, 0.574%
- Cc1cc2nc(-c3cccc(NC(=O)COc4ccc(Br)cc4)c3)oc2cc1C — lower, -0.225%
- Cc1cccc(NC(=O)COc2ccc([N+](=O)[O-])cc2)c1 — lower, 0.0864%
- O=C(Nc1ccc2oc(-c3ccc(F)cc3)nc2c1)c1ccc([N+](=O)[O-])cc1 — lower, 0.435%
- CCCNc1nc(Cl)nc2c1ncn2Cc1ccc(C(F)(F)F)cc1 — lower, 0.16%
- O=C(Cc1csc(SCc2cccc(Cl)c2)n1)NC1CCCC1 — lower, -0.537%
- Cc1ccc2c(c1)N(CC(=O)N(Cc1ccccc1)Cc1ccc3c(c1)OCO3)C(=O)CO2 — higher, 1.35%
- O=C(Nc1ccc2c(c1)OCO2)C(c1ccccc1)N(Cc1ccccc1)Cc1ccccc1 (stereo unspecified) — lower, -0.714%
- CC(C)(C)C(=O)CSc1nc2c(sc(=S)n2CCc2ccccc2)c(=O)n1Cc1ccco1 — lower, -0.941%
- CNC(=O)C(=O)NCCc1ccccc1 — higher, 2.61%
- O=C(NCCc1ccccc1)C(=O)NCCC1CCCCC1 — lower, -1.51%
- Cc1ccc2c(CC(=O)N3CCc4ccccc4C3)cc(=O)oc2c1 — lower, -1.02%
- Cc1nnc(C)n1/N=C/c1ccc(Br)cc1 — lower, 0.537%
- Cc1nc([N+](=O)[O-])cn1CC(=O)C12CC3CC(CC(C3)C1)C2 — lower, 0.332%
- COc1ccc(CCNc2cc(C)nc3ncnn23)cc1 — lower, -0.69%
- COP(=O)(OC)C(OC(=O)NC(=O)C(Cl)(Cl)Cl)c1ccccc1 (stereo unspecified) — lower, 0.583%
- CCN(CC)S(=O)(=O)c1ccc(N2CCCC2)c(C(=O)O)c1 — higher, 1.07%
- O=C(Nc1ccc(N2CCCCC2)c(Cl)c1)c1ccc([N+](=O)[O-])o1 — higher, 1.67%
- Cc1ccc(-c2cnn3ccc(NCc4cccnc4)nc23)cc1C — lower, -1.12%
- Cc1ccc(S(=O)(=O)N/N=C/c2c[nH]c3ccc(Br)cc23)cc1 — higher, 0.63%
- COc1cc(OC)cc(-c2nc(-c3ccccc3)c(-c3cccs3)[nH]2)c1 — lower, 0.0508%
- O=C(O)c1ccc(-c2nc(-c3cccs3)c(-c3cccs3)[nH]2)cc1 — higher, 1.43%
- O=C1NC2(CCN(CC3CCC=CO3)CC2)Oc2ccccc21 (stereo unspecified) — lower, -0.166%
- N#Cc1cccc(S(=O)(=O)Nc2cccc(Br)c2)c1 — higher, 0.99%
- CCN(CC)S(=O)(=O)c1cccc(C(=O)N/N=C(\C)c2ccc(C#N)cc2)c1 — lower, -0.108%
- CC(C)Oc1ccc(C(=O)Nc2sc3c(c2C(N)=O)CCCC3)cc1 — lower, -0.378%
- CNC(=O)c1c(NC(=O)c2cccc(OC)c2)sc2c1CCC2 — lower, -0.776%
- CNC(=O)c1c(NC(=O)c2ccc(OC)cc2)sc2c1CCCCC2 — lower, -1.51%
- NC(=O)c1c(NC(=O)c2ccc(Oc3ccccc3)cc2)sc2c1CCCCC2 — lower, -0.921%
- CCc1ccc2[nH]c3nc(SCC#N)nnc3c2c1 — lower, -0.711%
- COCCN1C(=O)CC(CC(=O)N2CCN(C)C[C@@H]2C(C)C)(c2cccc(OC)c2)C1=O (stereo partly specified) — higher, 1.08%
- CCCCOc1ccc(S(=O)(=O)NC2CCCCC2)cc1 — lower, -1.26%
- OCCNc1ncnc2nc(-c3ccccc3)[nH]c12 — lower, 0.187%
- Cc1nn(C)c(C)c1-c1nc2c(NCCO)ncnc2n1C(C)C — lower, -0.731%
- COc1ccc(-c2nnc(SCC(=O)NC(N)=O)o2)cc1 — higher, 0.906%
- N#CCCCSc1nnc(-c2ccc(C#N)cc2)o1 — lower, -0.162%
- CCOC(=O)c1cc2c(=O)n3ccccc3nc2n(Cc2ccco2)c1=NC(=O)c1ccc(Cl)cc1 — lower, -0.357%
- CC(C)N(C(=O)CN(C)S(=O)(=O)c1cc(Cl)ccc1Cl)C(C)C — lower, -0.725%
- COc1ccc(NC(=O)c2nn3c(C(F)(F)F)cc(-c4ccccc4)nc3c2Br)c(OC)c1 — higher, 2.64%
- CC(C)c1ccc(NC(=O)/C=C/c2ccccc2Cl)cc1 — higher, 1.13%
- NC(=O)NC(=O)COC(=O)/C=C/c1ccccc1Cl — higher, 1.72%
- O=C(/C=C/c1ccccc1Cl)Nc1ccc(I)cc1 — higher, 1.42%
- CC(=O)NS(=O)(=O)c1ccc(NC(=O)/C=C/c2ccccc2Cl)cc1 — higher, 0.647%
- CCOc1ccc(CN2CCN(Cc3ccc(C)o3)C(CCO)C2)cc1CO (stereo unspecified) — higher, 1.78%
- O=C(N/N=C/c1ccc([N+](=O)[O-])cc1)c1cccc(I)c1 — lower, -0.236%
- O=C(O)c1ccc(Br)c(N2C(=O)c3cc(Cl)c(Cl)cc3C2=O)c1 — lower, 0.176%
- Cc1ccccc1NC(=O)Nn1cnnc1 — lower, -0.0585%
- COc1ccc(CN(N=Nc2nonc2C)c2nonc2C)cc1 — lower, -0.147%
- CC(=O)c1ccc(C(=O)NCC2Cc3cc(Cl)cc(-c4ccncc4)c3O2)s1 (stereo unspecified) — higher, 1.35%
- Cc1nc(=S)[nH]c(C)c1CCC(=O)O — lower, 0.381%
- CCOC(=O)CCC(=O)OC(C(=O)c1ccccc1)c1ccccc1 (stereo unspecified) — higher, 0.912%
- CCOC(C(=O)c1ccccc1)c1ccccc1 (stereo unspecified) — lower, -0.174%
- CCc1ccc(CN2CCCC(CO)(Cc3cccc(OC)c3)C2)o1 (stereo unspecified) — higher, 0.911%
- N#Cc1c(-c2ccc(F)cc2)cc(-c2ccccc2)nc1SCCOc1ccccc1 — lower, -0.0587%
- Cc1cncc2cccc(N3CCN(C(=O)C(N)c4ccc(Br)cc4)CC3)c12 (stereo unspecified) — higher, 1.97%
- Cn1c(=O)c2cc(C(=O)NCCCN3CCCCCC3)sc2c2ccccc21 — higher, 0.856%
- CCN1CCN(C(=O)c2cc3c(=O)n(C)c4ccccc4c3s2)CC1 — higher, 0.989%

In the case of `CN(Cc1nc(-c2ccc3c(c2)OCO3)no1)C1CCCc2ccccc21` (stereo unspecified), the activation is reported as 6.73% (active).
`COc1ccc(/C=C(\C#N)C(=O)Nc2ccc(F)cc2)c(OC)c1` was tested, and the activation was 6.94% (active).
With `CC(=O)Oc1cc2c(C(=O)NCCN3CCOCC3)c(C)oc2c2ccccc12` the activation was 7.59% (active).
In the case of `CCC(=O)Nc1cc(C(=O)O)ccc1C`, the activation is reported as 5.86% (active).
For `COc1ccc(/C=C(\C#N)C(=O)Nc2cccc(S(=O)(=O)N3CCCCC3)c2)cc1`, the activation was 6.12% (active).
In the case of `O=C(COc1ccc([N+](=O)[O-])cc1)Nc1ccc2oc(-c3cccc(F)c3)nc2c1`, the activation is reported as 6.49% (active).
For `COC(=O)c1cc(NC(=O)COc2ccc([N+](=O)[O-])cc2)cc(C(=O)OC)c1`, the activation was 5.49% (active).
In the case of `CCC(=O)N(CCC(Cc1ccccc1)c1ccc2c(c1)OCO2)Cc1ccc(OC(C)C)cc1` (stereo unspecified), the activation is reported as 6.12% (active).
For `CC(C)(C)C1CCC(=NNC(=O)C(=O)NCCc2ccccc2)CC1` (stereo unspecified), the activation was 6.69% (active).
`CCN(CC)S(=O)(=O)c1ccc(N2CCCC2)c(NC(=O)c2ccc([N+](=O)[O-])o2)c1` was tested, and the activation was 5.27% (active).
In the case of `c1ccc(-c2nc(-c3cccs3)[nH]c2-c2cccs2)cc1`, the activation is reported as 6.25% (active).
`CCN(CC)S(=O)(=O)c1ccc(C)c(NS(=O)(=O)c2cccc(C#N)c2)c1` was tested, and the activation was 5.51% (active).
With `COc1cccc(C(=O)Nc2sc3c(c2C(N)=O)CCCCCC3)c1` the activation was 6.65% (active).
With `COc1ccc(C(=O)Nc2sc3c(c2C(N)=O)CCCC3)cc1` the activation was 5.12% (active).
For `Cc1nn(C)c(C)c1-c1nc2ncnc(NCCO)c2[nH]1`, the activation was 7.4% (active).
For `COc1ccc(-c2nnc(SCCC#N)o2)cc1`, the activation was 10.1% (active).
`O=C(O)/C=C/c1ccccc1Cl` was tested, and the activation was 5.27% (active).
With `CC(C)NC(=O)/C=C/c1ccccc1Cl` the activation was 5.07% (active).
For `CCOC(=O)C(C(=O)c1ccccc1)C1(O)C(=O)c2ccccc2C1=O` (stereo unspecified), the activation was 6.04% (active).
For `CC1CCCCN1C(=O)c1cc2c(=O)n(C)c3ccccc3c2s1` (stereo unspecified), the activation was 5.42% (active).
